# Compounds with a hit are over-represented: about 0.54% of the library has one in this group of screens.
# uPA generation: cell surface uPA generation inhibition. cell surface uPA generation assay, qHTS. Potency, µM (series often up to 38.3 µM), for inactives: at the highest dose activity change, negative = inhibition, hits mostly inhibitors. hit rate 0.31% among 330,000; active = well fitted inhibition curve with a large enough effect; inconclusive = small, poorly fitted or top-dose-only effect; inactive = no such curve, though single readings can be large or run the other way; tested in mouse RAW 264.7 cells; note: potency is the fitted concentration of half-maximal effect; % is set by controls: 0 for no effect and ±100 for the full control effect; nearly all actives have a fitted effect of over 55% in size
# TCR activator: T cell receptor activation. primary human leukocytes, anti-CD3, IL-2 HTRF, 48 h. Potency, µM (doses to about 9.22 µM), for the others: top-dose activation of IL-2 secretion, hits mostly activators. 330,000 tested, under 10 active. AID 504894; note: % of control where 0% means no effect
#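 IL-2 produced over 48 hr by a-CD3 bead-stimulated primary human leukocytes exposed to compounds was detected with a homogeneous time-resolved FRET immunoassay, 665nm acceptor signal after 320nm excitation.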
# BCR signal inh: blocks chronic active B-cell receptor signaling. ABC-DLBCL IkBa-CBG/CBR reporter, luminescence ratio, 4 h. Potency, µM (titrated, usually from 46.1 µM), for inactives: at the highest dose activity change, negative = inhibition, hits mostly inhibitors. hit rate 0.05% among 340,000. AID 493014; active = well fitted inhibition curve with a large enough effect in the signal ratio, with a control signal flat, not every such curve was filed as active; inconclusive = small, poorly fitted or top-dose-only effect, or effect the other way, or a change in a side signal; the % refers to the signal ratio;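 note: potency is the fitted concentration of half-maximal effect; plate controls were basal doxycycline-induced cells for no effect and cells given 10 µM MG132 for full effect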
#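 Doxycycline induced both beetle luciferases in TMD8 lymphoma cells; IKK-driven degradation limits the IkappaBalpha-fused green signal, while red luminescence normalises for cell number and nonspecific effects. Compounds tested up to 46 uM, 4 hrs.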
# Vif-A3F inh: Vif-A3F binding inhibition; HeLa A3F-eYFP + Vif (tagged APOBEC3F with the HIV-1 protein that degrades it), YFP fluorescence increase; Potency, µM (top dose mostly 46.1 µM), inactives show at the top dose activity, negative = active; hit rate 0.2% among 390,000; note: potency is the fitted concentration of half-maximal effect; % of control where 0% means no effect; nearly all actives have a fitted effect of over 65% in size
#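 HeLa cells stably expressing A3F-eYFP plus Vif, plated and incubated overnight at 37 deg C, then exposed to compounds overnight at 37 deg C. Blocked degradation read as raised yellow fluorescence (Ex 488/Em 500-530).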
# Vif-A3G inh: inhibitors of Vif-APOBEC3G interaction. Q9HC16. HeLa A3G-eYFP + Vif (tagged APOBEC3G with the HIV-1 protein that degrades it), YFP fluorescence, overnight. Potency, µM (top dose mostly 46.1 µM), without a hit: at the top dose activity, negative = active, most hits filed as inhibitors. hit rate 0.076% among 410,000; note: potency is the fitted concentration of half-maximal effect; % is set by controls: 0 for no effect and ±100 for the full control effect; nearly all actives have a fitted effect of over 60% in size
#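 HeLa cells stably expressing Vif and C-terminally eYFP-tagged A3G, seeded overnight at 37 deg C, then exposed to compound by pintool overnight at 37 deg C. Rise in yellow fluorescence (Ex 488/Em 500-530, Acumen) marks blocked Vif-driven A3G degradation.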
# MBNL1 CUG block: blocks human MBNL1 binding to CUG repeat RNA; Q9NR56; TR-FRET MBNL1-His/biotin-(CUG)12 binding, 665/545 ratio; Potency, µM (series often up to 57.5 µM), inactives show at the highest dose activity change, negative = inhibition, hits mostly inhibitors; hit rate 0.036% among 280,000; AID 2675; active = well fitted inhibition curve with a large enough effect in the signal ratio, with a control signal flat, not every such curve was filed as active; inconclusive = small, poorly fitted or top-dose-only effect, or effect the other way, or a change in a side signal; inactive = no such curve, though single readings can be large or run the other way; the % refers to the signal ratio; note: potency is the fitted concentration of half-maximal effect; % is set by controls: 0 for no effect and ±100 for the full control effect
# Target sequence (Q9NR56 whole entry, looked up): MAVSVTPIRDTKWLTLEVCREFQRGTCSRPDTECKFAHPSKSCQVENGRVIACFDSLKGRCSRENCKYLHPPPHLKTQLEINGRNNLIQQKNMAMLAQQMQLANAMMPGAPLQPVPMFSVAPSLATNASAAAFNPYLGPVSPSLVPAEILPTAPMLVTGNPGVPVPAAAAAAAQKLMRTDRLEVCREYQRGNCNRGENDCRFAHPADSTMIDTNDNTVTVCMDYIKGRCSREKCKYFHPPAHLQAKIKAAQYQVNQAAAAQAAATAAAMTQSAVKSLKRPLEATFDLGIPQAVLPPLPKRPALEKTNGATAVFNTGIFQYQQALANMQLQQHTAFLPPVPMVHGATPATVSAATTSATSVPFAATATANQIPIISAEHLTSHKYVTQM
#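 TR-FRET readout: Ex 340 nm, 665/545 nm emission ratio, normalized to buffer-only (basal) and MBNL1-(CUG)12 controls. Complex of MBNL1-His with Biotin-(CUG)12, compounds 92 nM–58 uM, incubated 60 min at room temperature.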
# MBNL1-CUG FRET: confirmation of inhibitors of human MBNL1-poly(CUG) RNA binding; hit rate 50% among 140; TR-FRET MBNL1-His / biotin-(CUG)12 binding, 60 min; shares compounds with MBNL1 CUG block; Potency, µM (series often up to 57.6 µM), for inactives: top-dose activity change, negative = inhibition, usual class: inhibitors; AID 493199
# MBNL1 AlphaScrn: confirmation of MBNL1-(CUG)12 RNA binding inhibitors, orthogonal format; AlphaScreen MBNL1-His / biotin-(CUG)12 binding; shares compounds with MBNL1 CUG block; Potency, µM (doses to about 57.7 µM), inactives show at the top dose activity, negative = inhibition, actives largely listed as inhibitors; hit rate 30% among 140
# Menin-MLL HTRF: hit in HTRF counterscreen for MBNL1-poly(CUG) binding inhibitors | shares compounds with MBNL1 CUG block | His-Menin/biotin-MLL peptide TR-FRET counterscreen | Potency, µM (highest dose often 57.6 µM), inactives show top-dose activity, negative = inhibition, most hits filed as inhibitors | hit rate 20% among 120 | AID 651843
# The depositor's hits bear a star; ? = inconclusive; . = not tested or not shown; [ ] = remark or other dose. Unless noted, calls come from the whole dose curve; as a rule, active = well fitted curve in the direction sought with a large enough effect; inconclusive = small, poorly fitted or top-dose-only effect, or another doubt; inactive = no such curve, though single readings can be large; an effect the other way counts as inactive or inconclusive.
SMILES,uPA generation,TCR activator,BCR signal inh,Vif-A3F inh,Vif-A3G inh,MBNL1 CUG block,MBNL1-CUG FRET,MBNL1 AlphaScrn,Menin-MLL HTRF
COc1cc2c(C#N)c(N3CCCCC3)nc(N)c2c(N)n1,-10%,-1%,?,-3%,0%,5%,9%,13%,2%
COc1ccc(-c2nc3ccncc3[nH]2)cc1OC,-12%,3%,-1%,-3%,1%,20µM*,6.5µM*,-8%,18µM*
COc1cc(/C=c2\[nH]c(=O)/c(=C/c3cc(OC)c(OC)c(OC)c3)[nH]c2=O)cc(OC)c1OC,.,.,.,.,2%,.,.,.,.
NC[C@H](O)c1ccc(O)c(O)c1,?,-1%,-9%,4%,-2%,.,6.5µM*,?,?
COC1=C(Nc2ccccc2OC)C(=O)c2ccccc2C1=O,4%,-3%,?,1%,-5%,?,.,.,.
CCCOc1ccc(C(=O)C(CN2CCCC2)c2ccccc2)cc1 (stereo not given),-21%,-3%,?,-4%,-13%,-1%,.,.,.
N#Cc1ccc(Oc2cccc3cccnc23)c([N+](=O)[O-])c1,-3%,-5%,?,-4%,2%,?,.,.,.
CCOC(=O)Nc1cccc2ccccc12,-9%,10%,?,5%,-6%,4%,.,.,.
COc1ccc(/C=C/c2cccc[n+]2C)c(O)c1,6%,.,0%,-22%,12%,?,.,.,.
CC1=C(C(N)=O)C(c2cccnc2)n2nc(SCc3ccccc3Cl)nc2N1 (stereo not given),-2%,-5%[46.1 µM],3%,4%,-8%,25µM*,2%,-4%,0%
CN(C)c1ccc(C(=C2c3ccccc3-c3ccccc32)c2ccc(N(C)C)cc2)cc1,.,.,.,.,1%,.,.,.,.
Nc1ccc(C=O)cc1,.,.,.,.,1%,.,.,.,.
CCc1ccc(NC(=O)COC(=O)c2ccccc2OCC(=O)N(C)C)cc1,.,.,.,.,1%,.,.,.,.
COc1ccc(Cc2n[nH]c(=S)n2NC(=O)Nc2ccc(Cl)c(Cl)c2)cc1,3%,-7%,?,1%,0%,14µM*,10µM*,-28%,41µM*
Cc1ccc2[nH]cc(/C=C/c3cc[n+](C)cc3)c2c1,-8%,4%,-2%,?,?,?,.,.,.
COc1cccc(CC(=O)Nc2ccc(S(=O)(=O)N3CCCCC3)cc2)c1,-5%,-4%,-15%,-7%,-3%,.,.,.,.
CCCN1C[C@H](CSC)C[C@@H]2c3cccc4[nH]cc(c34)C[C@H]21,-13%,-2%,-14%,-12%,1%,?,?,-42%,.
CCCCC[C@H](O)/C=C/[C@@H]1[C@@H](C/C=C\CCCC(=O)OC)[C@@H](O)C[C@H]1O,-4%,1%,?,0%,2%,.,?,10µM*,2%
O=C(Nc1ccc(Br)cc1)Nn1cnnc1,-3%,15%,?,2%,1%,32µM*,41µM*,13%,?

# Screening data from PubChem.
